The list is not random: actives were taken first. Their share in the collection is about 4.8%.
DRD3 antagonist: qHTS of D3 Dopamine Receptor Antagonist: qHTS; D3R cells, DiscoveRx beta-arrestin luminescence, antagonist mode; active compounds read low; max response, negative = inhibition, %; actives 2.5% (n = 360,000); AID 652054, 2013; in the data active = max response below about -50%; inconclusive = no clear call, values can overlap the other calls; note: % is set by controls: 0 for no effect and ±100 for the full control effect
Target sequence (P35462 whole entry, looked up): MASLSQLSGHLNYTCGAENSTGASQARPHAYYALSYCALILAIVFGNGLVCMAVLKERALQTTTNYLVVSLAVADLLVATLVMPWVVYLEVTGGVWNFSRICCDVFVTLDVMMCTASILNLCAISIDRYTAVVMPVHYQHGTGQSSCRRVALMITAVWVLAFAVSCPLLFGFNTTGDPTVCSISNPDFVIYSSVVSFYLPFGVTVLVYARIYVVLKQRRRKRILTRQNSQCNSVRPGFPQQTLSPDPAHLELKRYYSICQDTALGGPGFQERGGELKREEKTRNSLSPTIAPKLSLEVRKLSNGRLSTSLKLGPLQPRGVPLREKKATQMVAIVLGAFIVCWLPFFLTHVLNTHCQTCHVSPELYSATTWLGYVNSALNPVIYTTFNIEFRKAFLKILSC
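Cells plated overnight at 1500 cells/well, then exposed to library compounds with dopamine controls for 90 minutes at 37 degrees C. DiscoveRx reagent added for 30–60 minutes at room temperature; luminescence read, quantitative HTS format.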
DRD3 agonist: qHTS of D3 Dopamine Receptor Agonist: qHTS. D3R DiscoveRx beta-arrestin cells, luminescence, 90 min. max activation, %. actives 0.58% (n = 410,000). AID 652048, 2013; in the data active = max activation above about 30%; note: 0% is about no effect
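Cells at 1500/well, incubated overnight, then treated with pinned compounds (dopamine as control) for 90 min at 37 degrees C. DiscoveRx reagent added for 30 - 60 minutes at room temperature; luminescence read.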
HepG2 tox-1: qHTS for Inhibitors of TGF-b: Cytotox Counterscreen; HepG2 CAGA-GFP viability, ATP luminescence, 18 h; Potency, µM (doses to about 46.1 µM), for the others: at the top dose activity change, negative = cytotoxicity, most hits filed as cytotoxic; actives 0.76% (n = 410,000); AID 588856, 2011; note: potency is the fitted concentration of half-maximal effect
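HepG2 CAGA-GFP cells (1000/well, DMEM with 1% FBS) received compound, then TGF-beta at 500 pg/mL final, and were incubated 18 hours at 37 degrees C. Viability was read by CellTiter-Glo luminescence. Media-only wells were set as complete cell-killing and DMSO as no toxicity.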
S2 tox: Viability Counterscreen for Primary qHTS for Inhibitors of ATXN expression; S2 cells (HEK-293 line with an ATXN2-luciferase reporter) viability, CellTiter-Fluor protease fluorescence, 24 h; Potency, µM (titrated, usually from 56.7 µM), actives largely listed as cytotoxic; actives 0.49% (n = 400,000); note: potency is the fitted concentration of half-maximal effect; nearly all actives have a fitted effect of over 40% in size
TGFb SMAD3 inh: qHTS for Inhibitors of TGF-b | HepG2 CAGA-GFP TGF-b/SMAD3 reporter, GFP fluorescence, 18 h; TGF-beta stimulated, 500 pg/mL final | Potency, µM (highest dose often 46.1 µM), without a hit: top-dose activity, negative = inhibition, usual class: inhibitors | actives 1.2% (n = 410,000) | AID 588855, 2011; note: potency is the fitted concentration of half-maximal effect; % is set by controls: 0 for no effect and ±100 for the full control effect; nearly all actives have a fitted effect of over 65% in size
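Read-out: total well GFP (ex488/em500-530) summed from mean per-cell fluorescence. Cells: HEPG2 CAGA-GFP, 1% FBS DMEM, 18 h at 37 degrees C with 500 pg/mL final TGF-beta. Unstimulated wells served as the full-inhibition control; stimulated DMSO wells = 0%.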
ATXN2 expr inh: Primary qHTS for Inhibitors of ATXN expression; HEK-293 ATXN2-luciferase reporter, luminescence, 24 h; Potency, µM (series often up to 57 µM), for inactives: at the highest dose activity change, negative = inhibition, actives largely listed as inhibitors; actives 0.72% (n = 360,000); note: potency is the fitted concentration of half-maximal effect; % is set by controls: 0 for no effect and ±100 for the full control effect; nearly all actives have a fitted effect of over 55% in size
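ATXN2-luciferase reporter cells (luciferase flanked by upstream and downstream ATXN2 gene portions) were treated 24 h at 37 °C with compounds at up to 57 uM. SteadyGlo luminescence gave expression; GF-AFC fluorescence gave viability.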
TGFb CAGA inh: qHTS for Inhibitors of TGF-b: Confirmation of Cherry Picks. shares compounds with TGFb SMAD3 inh. HepG2 CAGA-GFP TGF-b reporter, GFP fluorescence, 18 h; cells stimulated with TGF-beta, 500 pg/mL. Potency, µM (highest dose often 46.1 µM), without a hit: top-dose activity, negative = inhibition, most hits filed as inhibitors. actives 63% (n = 1,600). AID 720534, 2013; note: potency is the fitted concentration of half-maximal effect; % is set by controls: 0 for no effect and ±100 for the full control effect; nearly all actives have a fitted effect of over 65% in size
HepG2 tox-2: qHTS for Inhibitors of TGF-b: Cytotox Counterscreen for Cherry Picks. shares compounds with TGFb SMAD3 inh. HepG2 CAGA-GFP viability, ATP luminescence, 18 h; cells stimulated with TGF-beta, 500 pg/mL. Potency, µM (highest dose often 46.1 µM), inactives show at the highest dose activity, negative = cytotoxicity, actives largely listed as inhibitors. actives 27% (n = 1,600); note: potency is the fitted concentration of half-maximal effect; % is set by controls: 0 for no effect and ±100 for the full control effect; nearly all actives have a fitted effect of over 70% in size
TGFb CCL64 inh: qHTS for Inhibitors of TGF-b: CCL64 Cells Orthogonal Assay for Cherry Picks | shares compounds with TGFb SMAD3 inh | CCL64 CAGA-GFP reporter, TGF-b stimulated, GFP fluorescence, 18 h | Potency, µM (doses to about 46.1 µM), without a hit: top-dose activity, negative = inhibition, hits mostly inhibitors | actives 41% (n = 1,600) | AID 720536, 2013; note: potency is the fitted concentration of half-maximal effect; nearly all actives have a fitted effect of over 65% in size
TGFb COP inh: qHTS for Inhibitors of TGF-b: Hit Validation in HepG2 Cells using COP promoter | shares compounds with TGFb SMAD3 inh | HepG2 COP-GFP TGF-b reporter, GFP fluorescence, 18 h; cells stimulated by added recombinant TGF-beta | Potency, µM (doses to about 46.1 µM), for the others: at the top dose activity, negative = inhibition, actives largely listed as inhibitors | actives 3% (n = 1,600); note: potency is the fitted concentration of half-maximal effect; nearly all actives have a fitted effect of over 70% in size
* marks the source's active call; other numbers are inactive results; i = inactive; ? = inconclusive; . = no result given. Unless noted, calls come from the whole dose curve; as a rule, active = well fitted curve in the direction sought with a large enough effect; inconclusive = small, poorly fitted or top-dose-only effect, or another doubt; inactive = no such curve, though single readings can be large; an effect the other way counts as inactive or inconclusive.

SMILES	DRD3 antagonist	DRD3 agonist	HepG2 tox-1	S2 tox	TGFb SMAD3 inh	ATXN2 expr inh	TGFb CAGA inh	HepG2 tox-2	TGFb CCL64 inh	TGFb COP inh
CCOC(=O)c1c(C)oc2c1C(=O)c1ccccc1C2=O	-5	-8	5µM*	i	5µM*	?	5.2µM*	5.8µM*	4.6µM*	16µM*
CCn1c2ccccc2c2cc(/C=N/NC(=O)c3ccccc3C)ccc21	-23	-16	-12%	i	4µM*	?	8.2µM*	4.1µM*	?	18%
CCC1CCCCN1CCCNC(=O)C1CCCN(c2nn3c(=O)cc(C)nc3s2)C1 (configuration not stated)	-2	-1	-1%	i	0%	-2%	.	.	.	.
CCOc1ccc(CNC(=O)C2CCCN(c3nc4c(C)cc(C)cc4s3)C2)cc1 (configuration not stated)	.	-5	-8%	.	-4%	.	.	.	.	.
COc1cc(OC)c(NC(=O)N2CCc3cc(OC)c(OC)cc3C2CC(=O)O)cc1Cl (configuration not stated)	.	-3	1%	.	4%	.	.	.	.	.
CN(c1cccc(NC(=O)CN(c2cccc(Cl)c2)S(=O)(=O)c2ccccc2)c1)S(C)(=O)=O	2	3	-40%	i	?	4%	-6%	-28%	?	4%
CCc1ccc(CNc2ccc3c(c2)ncn3CC)cc1	13	7	2%	i	5%	60%	.	.	.	.
COc1ccc(CN2CCOc3c(O)cc(-c4cc(C)c5ccc(F)cc5n4)cc3C2)c(O)c1	.	.	.	i	.	.	.	.	.	.
C=Cc1ccc(Cn2c(C(=O)O)c(CNC3CCCCC3)c3ccc(OC)cc32)cc1	.	-14	-11%	?	-14%	16%	.	.	.	.
COC(=O)CCS(=O)(=O)c1nc(-c2ccccc2)cc(C(F)(F)F)n1	-78*	-61	14µM*	.	5µM*	?	4.6µM*	15µM*	2.1µM*	?
O=c1cc2nc(-c3ccccc3F)nc(SCc3ccc(Br)cc3)n2[nH]1	.	7	-38%	i	?	-12%	.	.	.	.
CCNC(=O)Nc1ccc2ncc(Nc3ccc(C)cc3)nc2n1	.	.	.	.	.	-24%	.	.	.	.
COC(=O)c1sccc1S(=O)(=O)N1CCC(n2c(CC3CCCC3)nc3cccnc32)CC1	.	.	.	i	.	.	.	.	.	.
O=C1NC(Cc2ccc(O)cc2)c2nc3cc(F)c(F)cc3c(=O)n2-c2cc3ccccc3cc21 (configuration not stated)	22	3	-20%	.	16µM*	?	?	?	?	62%
COc1ccc(S(=O)(=O)N2CCCCCC2)cc1C(=O)N(C)Cc1ccc(Cl)cc1Cl	-16	-11	0%	?	16µM*	?	18µM*	-19%	?	31%
CCCCOc1ccc(CSCCNC(=S)Nc2ccccc2)cc1	1	-6	-17%	?	7.9µM*	-24%	?	-16%	9%	-10%
Fc1ccc2c(c1)-c1nc(-c3ccccc3)cc(-c3ccccc3)c1CO2	.	-4	-1%	i	18%	-6%	.	.	.	.
Cc1ccc(CN(C(=O)COc2ccc(Cl)cc2Cl)C2CCS(=O)(=O)C2)o1 (configuration not stated)	.	-5	-27%	.	.	.	.	.	.	.
NC1=C(Br)C(=O)c2ncccc2C1=O	?	-13	2.8µM*	13µM*	2.8µM*	5.3µM*	1.2µM*	3.3µM*	4.6µM*	4.6µM*
COc1ccc(C(NC(=O)CN2C(=O)NC3(CCc4ccccc43)C2=O)c2ccccc2)cc1 (configuration not stated)	-3	-1	-9%	?	?	.	?	-13%	-23%	-10%
Oc1ccc(Cl)cc1C1=NNC(c2cccs2)C1 (configuration not stated)	-12	-9	-18%	i	-15%	10%	.	.	.	.
Nc1cccc2[nH]cnc12	.	.	-9%	.	-18%	.	.	.	.	.
CC(=O)OC(C)(C)/C=C/C(=O)[C@](C)(O)C1[C@H](O)C[C@@]2(C)C3CC=C4C(C=C(O[C@@H]5O[C@H](CO)[C@@H](O)[C@H](O)[C@H]5O)C(=O)C4(C)C)[C@]3(C)C(=O)C[C@]12C (some centres not stated)	15	-20	-31%	?	5µM*	0%	5.2µM*	?	3.3µM*	3%
CN(C)c1ccc(/C=C/c2ccc3cc(F)ccc3n2)cc1	.	.	-21%	.	0%	.	.	.	.	.
Cc1cc(/C=C2/C(=O)NN(c3ccccc3)C2=O)c(C)n1-c1ccc(O)cc1	-3	-5	8%	i	-6%	4%	.	.	.	.
CC1CCN(S(=O)(=O)c2ccc(Cl)cc2)CC1	19	11	0%	i	-2%	-1%	.	.	.	.
CC(C)C[C@H]1CNC(=S)N1C[C@H]1CCCN1C[C@H](Cc1ccccc1)N1C[C@H](Cc2ccc(O)cc2)N(CCc2ccccc2)C1=S	-29	-4	-9%	?	7.1µM*	?	12µM*	-24%	?	12%
